# Assay results reported in PubChem BioAssay (NCATS).
# “And” between values parts separate entries of the source, which are not always exact repeats. Equal values may be shown once. Inconclusive results are not listed. Where a call stands in place of a potency, no number is given. Values without a mark were called inactive. The source made the active and inactive calls. Calls come from the whole dose curve; as a rule, active = well fitted curve in the direction sought with a large enough effect; inconclusive = small, poorly fitted or top-dose-only effect, or another doubt; inactive = no such curve, though single readings can be large; an effect the other way counts as inactive or inconclusive. Where a SMILES comes first, the peptide text is derived from it. Bridges are numbered along the chain shown (N, C = ends). [ ]: non-standard residue; d: D form. The star is where a group is joined. X1 = CCC(C)C(N)C1=NC(C(=O)*)CS1; dOrn = NCCC[C@@H](N)C(=O)O
# Key:
# [1] = biological target: Cytochrome P450 3A7 (Homo sapiens) (UniProt P24462); assay: Cytochrome P450 family 3 subfamily A member 7 (CYP3A7) small molecule antagonists: luciferase biochemical qHTS assay (AID 1963596); note: nearly all actives have a fitted effect of over 40% in size
# Chain of Cytochrome P450 3A7 (Homo sapiens) (P24462 whole entry, looked up): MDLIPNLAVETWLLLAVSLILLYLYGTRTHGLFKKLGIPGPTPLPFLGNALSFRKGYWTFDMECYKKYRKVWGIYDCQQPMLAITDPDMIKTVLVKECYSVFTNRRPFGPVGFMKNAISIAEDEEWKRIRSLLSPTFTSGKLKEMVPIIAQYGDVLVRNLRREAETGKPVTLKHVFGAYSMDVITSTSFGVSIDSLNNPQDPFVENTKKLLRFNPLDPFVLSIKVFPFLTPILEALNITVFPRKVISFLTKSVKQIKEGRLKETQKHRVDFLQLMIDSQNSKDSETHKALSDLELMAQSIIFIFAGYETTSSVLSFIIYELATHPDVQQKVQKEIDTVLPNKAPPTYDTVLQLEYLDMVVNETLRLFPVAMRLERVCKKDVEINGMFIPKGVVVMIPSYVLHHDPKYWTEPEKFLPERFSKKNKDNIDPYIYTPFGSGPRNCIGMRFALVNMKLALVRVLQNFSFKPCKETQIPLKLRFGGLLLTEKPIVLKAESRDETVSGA
# Outline: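 Luminescence read-out (relative luminescence units) after 20 min with detection reagent, which stops the reaction. Enzyme, proluciferin substrate and compound preincubated 10 min, RT; NADPH regeneration system then started 1 h reaction. Ketoconazole as positive control.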
# [2] = Viability qHTS for spleen associated tyrosine kinase inhibitor (SYKi) naive MV4-11 cells (AID 1963823); note: nearly all actives have a fitted effect of over 40% in size; note: potency is the fitted concentration of half-maximal effect
# Outline: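 In this viability screen, compounds acted on SYK inhibitor naive MV4-11 cells for three days (72 hr, 37 C). Remaining viable cells were measured by CellTiter-Glo luminescence following a 10 min room-temperature development.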
# [3] = Viability qHTS for spleen associated tyrosine kinase inhibitor (SYKi) drug resistant MV4-11 cells (AID 1963824); note: nearly all actives have a fitted effect of over 35% in size; note: potency is the fitted concentration of half-maximal effect
# Outline: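 CellTiter-Glo luminescence, read 10 min after reagent addition, reports viability after a 72 hr compound exposure. Cells are an MV4-11 line made resistant to SYK inhibition, seeded at 500 per well onto compound-containing plates.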
# [4] = Cellular viability qHTS for adrenocortical cancer (ACC) cell line SW-13 (AID 1963989); settings: SW-13 ACC cells viability, CellTiter-Glo, 48 h; activity (max response): hits give low values; note: nearly all actives have a fitted effect of over 65% in size; note: potency is the fitted concentration of half-maximal effect;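 for activity (max response): cells grown in serum-free medium with ITS supplement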
# Outline: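 48 h treatment, SW-13 in ITS/DMEM serum-free; doses up to 46 uM; readout CellTiter-Glo luminescence; curve fit four-parameter logistic.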
# [5] = Cellular viability qHTS for adrenocortical cancer (ACC) cell line NCI-H295R (AID 1963990); note: nearly all actives have a fitted effect of over 60% in size
# Outline: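 Compound titrations (up to 46 uM final) are applied to NCI-H295R cultures for 48 h at 37C. Viable cell number is estimated by CellTiter-Glo signal, normalised to DMSO and doxorubicin controls.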
structure (smiles),measurement,setting,value
CCCCC/C(C=O)=C\c1ccccc1,Potency,[1],inactive
same,Potency,[2],inactive
same,Potency,[3],inactive
same,activity (max response),[4],6.34%
CCC(=O)Nc1cccc(Oc2nc(Nc3ccc(N4CCN(C)CC4)cc3OC)ncc2Cl)c1,Potency,[1],inactive
same,Potency,[2],1.64 µM (active) and 2.35 µM (active)
same,Potency,[3],2.91 µM (active) and 2.35 µM (active)
same,activity (max response),[4],-16.6%
COC(=O)c1cc(Cl)c(NC(C)=O)cc1OC,Potency,[1],inactive
same,Potency,[2],inactive
same,Potency,[3],inactive
same,activity (max response),[4],11.7%
C[C@@H]1CCNC(=O)c2cc3ccc(C(=O)Nc4nc5ccccc5n4CCCN(C)C)cc3n21,Potency,[1],inactive
same,Potency,[2],0.662 µM (active)
same,Potency,[3],820 nM (active)
same,Potency,[4],25100 nM (active)
O=c1[nH]c2ccccc2c(=O)n1CCCl,Potency,[1],inactive
same,Potency,[2],inactive
same,Potency,[3],inactive
same,activity (max response),[4],10.7%
same,Potency,[5],inactive
CN1C(=O)CC(C)(c2ccccc2)C1=O (stereo not drawn),Potency,[1],inactive
same,Potency,[2],inactive
same,Potency,[3],inactive
same,activity (max response),[4],-10.7%
Cn1c(=O)c2[nH]cnc2n(C)c1=O,Potency,[1],inactive
same,Potency,[2],inactive
same,Potency,[3],inactive
same,activity (max response),[4],-5.93% and 14.5%
CC(C(=O)O)c1ccc(CC2CCCC2=O)cc1 (stereo not drawn),Potency,[1],inactive
same,Potency,[2],inactive
same,Potency,[3],inactive
same,activity (max response),[4],7.96%
N[C@@H](CSSC[C@H](N)C(=O)O)C(=O)O,"activity change, negative = inhibition",[1],0.172% [at 0.91 µM]
same,viability (% of control),[2],68.4% [at 0.588 µM]
same,"viability, % of control",[3],76.8% [at 0.588 µM]
same,activity (max response),[4],5.04%
same,"activity change, negative = viability loss",[5],-0.603% [at 0.587 µM]
C=CCc1ccc(O)c(OC)c1,Potency,[1],inactive
same,Potency,[2],inactive
same,Potency,[3],inactive
same,activity (max response),[4],6.59%
same,Potency,[5],inactive
CC(O)COc1ccccc1 (stereo not drawn),Potency,[1],inactive
same,Potency,[2],inactive
same,Potency,[3],inactive
same,activity (max response),[4],5.91%
same,Potency,[5],inactive
CC(=O)Nc1ccn(C2COC(COC(=O)c3ccccc3)O2)c(=O)n1 (stereo not drawn),Potency,[1],inactive
same,Potency,[2],2.31 µM (active)
same,Potency,[3],1640 nM (active)
same,activity (max response),[4],-9.44%
CC(=O)NC(Cc1ccccc1)C(=O)O (stereo not drawn),Potency,[1],inactive
same,Potency,[2],inactive
same,Potency,[3],inactive
same,activity (max response),[4],-3.3%
same,Potency,[5],inactive
CC(=O)O[C@@H]1CC2C3CCc4cc(OC(=O)c5ccccc5)ccc4C3CCC2(C)[C@H]1OC(C)=O (stereo partly drawn),Potency,[1],inactive
same,Potency,[2],inactive
same,Potency,[3],inactive
same,activity (max response),[4],3.65%
same,Potency,[5],inactive
Cc1ccc2c(n1)Oc1ccc(C(C)C(=O)OCC(=O)N(C)C)cc1C2 (stereo not drawn),Potency,[1],inactive
same,Potency,[2],11.9 µM (active)
same,Potency,[3],inactive
same,activity (max response),[4],-7.34% and -9.36%
O=C1CC[C@H](C(=O)N2CCCCC2)N1,Potency,[1],inactive
same,Potency,[2],inactive
same,Potency,[3],inactive
same,activity (max response),[4],-2.75%
CC1(C)[C@@H]2CC[C@@]1(C)C(=O)C2,Potency,[1],inactive
same,Potency,[2],inactive
same,Potency,[3],inactive
same,activity (max response),[4],10.1%
same,Potency,[5],inactive
CC[C@H]1OC(=O)[C@H](C)[C@@H](O[C@H]2C[C@@](C)(OC)[C@@H](O)[C@H](C)O2)[C@H](C)[C@@H](O[C@@H]2O[C@H](C)C[C@H](N(C)C)[C@H]2O)[C@](C)(O)C[C@@H](C)CN(C)[C@H](C)[C@@H](O)[C@]1(C)O,Potency,[1],inactive
same,Potency,[2],inactive
same,Potency,[3],inactive
same,activity (max response),[4],-23.1%
same,Potency,[5],inactive
C=Cc1c(C)c2cc3[nH]c(cc4nc(cc5nc(cc1[nH]2)C(C)=C5CCC(=O)O)C(CCC(=O)O)=C4C)c(C)c3C=C,Potency,[1],inactive
same,Potency,[2],inactive
same,Potency,[3],inactive
same,activity (max response),[4],-8.14%
NC(=O)N1c2ccccc2C=Cc2ccccc21,Potency,[1],inactive
same,Potency,[2],inactive
same,Potency,[3],inactive
same,activity (max response),[4],8.83%
same,Potency,[5],inactive
OC[C@H]1O[C@H](O[C@]2(CCl)O[C@H](CCl)[C@@H](O)[C@@H]2O)[C@H](O)[C@@H](O)[C@H]1Cl,Potency,[1],inactive
same,Potency,[2],inactive
same,Potency,[3],inactive
same,activity (max response),[4],-4.41%
same,Potency,[5],inactive
C[C@H](Nc1ncnc2nc[nH]c12)c1cc2cccc(Cl)c2c(=O)n1-c1ccccc1,Potency,[1],inactive
same,Potency,[2],11.8 µM (active)
same,Potency,[3],5.8 µM (active) and 6.61 µM (active)
same,activity (max response),[4],-1.12%
CCC(C)C(N)C1=NC(C(=O)N[C@@H](CC(C)C)C(=O)N[C@H](CCC(=O)O)C(=O)N[C@H](C(=O)N[C@H]2CCCCNC(=O)[C@H](CC(N)=O)NC(=O)[C@@H](CC(=O)O)NC(=O)[C@H](Cc3cnc[nH]3)NC(=O)[C@@H](Cc3ccccc3)NC(=O)[C@H]([C@@H](C)CC)NC(=O)[C@@H](CCCN)NC2=O)[C@@H](C)CC)CS1 (stereo partly drawn) (X1-L[dE]IK[dOrn]I[dF]H[dD]N; lactam 4-C),Potency,[1],inactive
same,Potency,[2],inactive
same,Potency,[3],inactive
same,activity (max response),[4],-8.42%
CN1N=C(C(N)=O)CCC1=O,Potency,[1],inactive
same,Potency,[2],inactive
same,Potency,[3],inactive
same,activity (max response),[4],11.7%
CN1Cc2cc(C(=O)N3CCC(C4CCNCC4)CC3)ccc2N[C@@H](CC(=O)O)C1=O,Potency,[1],inactive
same,Potency,[2],inactive
same,Potency,[3],inactive
same,activity (max response),[4],10.2%
same,Potency,[5],inactive
CCN1CCN(c2cc3c(cc2F)c(=O)c(C(=O)O)cn3C2CC2)CC1,Potency,[1],inactive
same,Potency,[2],inactive
same,Potency,[3],inactive
same,activity (max response),[4],2.41%
CN(C)CC[C@@H](c1ccc(Cl)cc1)c1ccccn1,Potency,[1],inactive
same,Potency,[2],inactive
same,Potency,[3],inactive
same,activity (max response),[4],7.75%
same,Potency,[5],inactive
O=C(O)CCCC[P+](c1ccccc1)(c1ccccc1)c1ccccc1,Potency,[1],inactive
same,Potency,[2],inactive
same,Potency,[3],inactive
same,activity (max response),[4],2%
COc1ccc(CN(CCN(C)C)c2ncccn2)cc1,Potency,[1],inactive
same,Potency,[2],inactive
same,Potency,[3],inactive
same,activity (max response),[4],-7.84%
CCOC(=O)c1ccccc1O,Potency,[1],inactive
same,Potency,[2],inactive
same,Potency,[3],inactive
same,activity (max response),[4],-1.17%
same,Potency,[5],inactive
